Source: PubChem BioAssay (EPA / NIEHS)
Several values for one entry are separate records, joined by “and”; a condition that tells them apart may be missing. Equal values may be shown once. Records with an inconclusive call do not appear. The source holds several records for some structures; these can differ, active in one and inactive in another. Activity calls are given as the source filed them. Rule for the calls, unless noted: active = hit-call score of the fitted dose curve at least 0.9, where 1 is the maximum; inactive = score below 0.9.

Experiments:
[1] = ATG_NFI_CIS: Attagene CIS-FACTORIAL HepG2 Assay for human Nuclear Factor I (NFI) (AID 2282989); conditions: HepG2 cis-regulatory reporter, NFI response element transcription; actives raise or lower the signal
In short: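 HepG2, transient MRTU, 24 h exposure; RNA→cDNA→PCR→FAM label→HpaI→CE fluorescence. Bidirectional fit, DMSO = baseline.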

[2] = target: Myc proto-oncogene protein (Homo sapiens) (UniProt P01106); assay: ATG_Myc_CIS: Attagene CIS-FACTORIAL HepG2 Assay for human Myelocytomatosis (Myc) Proto-Oncogene Transcription Factor (AID 2282990); conditions: HepG2, Attagene cis-reporter transcription factor activity; actives raise or lower the signal
Myc proto-oncogene protein (Homo sapiens), sequence (P01106 whole entry, looked up): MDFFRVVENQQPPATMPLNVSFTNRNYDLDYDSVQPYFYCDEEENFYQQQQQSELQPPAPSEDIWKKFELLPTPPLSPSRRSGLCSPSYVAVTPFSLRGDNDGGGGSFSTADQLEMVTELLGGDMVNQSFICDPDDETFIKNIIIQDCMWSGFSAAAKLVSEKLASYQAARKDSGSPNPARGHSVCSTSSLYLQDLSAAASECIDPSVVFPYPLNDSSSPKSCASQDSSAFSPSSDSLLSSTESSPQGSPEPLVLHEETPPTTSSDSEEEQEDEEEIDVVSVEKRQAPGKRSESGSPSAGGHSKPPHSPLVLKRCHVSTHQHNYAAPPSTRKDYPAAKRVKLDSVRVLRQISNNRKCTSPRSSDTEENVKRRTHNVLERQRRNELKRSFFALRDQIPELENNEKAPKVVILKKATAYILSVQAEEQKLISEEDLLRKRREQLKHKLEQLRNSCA
In short: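 Cells of the HepG2 human liver line bear multiple cis-driven reporter transcription units. Reporter mRNA after 24 h exposure is reverse-transcribed, amplified, labelled and resolved by capillary electrophoresis, with gain- or loss-of-signal fitting relative to DMSO.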

[3] = ATG_NF_kB_CIS: Attagene CIS-FACTORIAL HepG2 Assay for human Nuclear Factor Kappa B (NF-kB) (AID 2282991); conditions: HepG2 Attagene cis-factorial NF-kB reporter mRNA; actives raise or lower the signal
In short: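 Measures mRNA induction of an NF-kB-responsive cis-element reporter in HepG2 cells transfected with multiple reporter units, sampled 24 h post-dosing; quantified by fluorescence after RT-PCR and capillary electrophoresis, fitted for activation or inhibition against DMSO.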

[4] = ATG_NRF2_ARE_CIS: Attagene CIS-FACTORIAL HepG2 Assay for human Nuclear Factor Erythroid 2 Related Factor 2 (NFR2) response to Antioxidant Response Elements (ARE) (AID 2282992); conditions: HepG2 Attagene ARE/NRF2 reporter, transcription factor activity; actives raise or lower the signal;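 for AC50: reporter mRNA level measured by RT-PCR and capillary electrophoresis fluorescence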
In short: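 Multiplexed reporter mRNA profiling in HepG2 after a 24 h chemical exposure. Curves fitted in both directions relative to DMSO negative control.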

[5] = ATG_Oct_MLP_CIS: Attagene CIS-FACTORIAL HepG2 Assay for human Octamer-Binding Transcription Factor (Oct) (AID 2282993); conditions: HepG2 Attagene cis-factorial Oct reporter, mRNA; actives raise or lower the signal
In short: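 Multiplexed cis-reporter assay in human liver HepG2 cells, 24 h incubation. Reporter RNA amplified and labelled, then resolved by capillary electrophoresis; DMSO serves as negative control and baseline.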

[6] = target: Cellular tumor antigen p53 (Homo sapiens) (UniProt P04637); assay: ATG_p53_CIS: Attagene CIS-FACTORIAL HepG2 Assay for human p53 Transcription Factor (AID 2282994); conditions: HepG2 p53 cis-element reporter, Attagene mRNA; actives raise or lower the signal
Cellular tumor antigen p53 (Homo sapiens), sequence (P04637 whole entry, looked up): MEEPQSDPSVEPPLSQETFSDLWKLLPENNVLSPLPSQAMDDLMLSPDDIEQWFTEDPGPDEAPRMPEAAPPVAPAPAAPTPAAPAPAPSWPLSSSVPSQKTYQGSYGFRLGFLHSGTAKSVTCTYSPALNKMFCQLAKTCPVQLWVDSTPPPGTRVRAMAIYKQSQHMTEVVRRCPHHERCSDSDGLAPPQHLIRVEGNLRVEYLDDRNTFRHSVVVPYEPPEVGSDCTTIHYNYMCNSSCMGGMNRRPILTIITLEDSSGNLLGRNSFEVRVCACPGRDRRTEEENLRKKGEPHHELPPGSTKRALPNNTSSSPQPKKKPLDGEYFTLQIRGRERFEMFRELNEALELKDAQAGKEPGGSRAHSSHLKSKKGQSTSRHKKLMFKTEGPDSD
In short: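 Multiplexed reporter mRNA assay in human HepG2 liver cells; cis-regulated units report endogenous factor activity. Values come from bidirectional curve fitting against DMSO negative control after 24 h treatment.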

[7] = BSK_3C_TissueFactor: BioMAP Diversity Plus: 3C Assay for Tissue Factor Biomarker Activity (AID 2282997); conditions: BioMAP 3C HUVEC, tissue factor biomarker readout; actives raise or lower the signal
In short: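 Human vascular primary cells (umbilical vein endothelium) received test chemical; Tissue Factor was determined by ELISA at 24 h, and both gain and loss of signal versus DMSO were fitted.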

[8] = BSK_3C_VCAM1: BioMAP Diversity Plus: 3C Assay for Vascular cell adhesion molecule 1 (VCAM1) Biomarker Activity (AID 2282999); conditions: BioMAP 3C HUVEC, VCAM1 ELISA, cytokine-stimulated; actives raise or lower the signal
In short: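 Endothelial cells from human umbilical vein are treated with test chemical. At 24 h, VCAM-1 is measured by ELISA, and responses in either direction are fitted relative to DMSO.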

[9] = BSK_4H_Eotaxin3: BioMAP Diversity Plus: 4H Assay for Eotaxin 3 Biomarker Activity (AID 2283000); conditions: primary human endothelial cells (HUVEC); actives raise or lower the signal
In short: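 Readout is Eotaxin-3 (CCL26) level by ELISA in primary human umbilical vein endothelial cells harvested 24 h after chemical exposure; activity fitted in both directions against DMSO control.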

[10] = target: human Peroxisome Proliferator-activated Receptor alpha (PPARa), PPARA (gene 5465) (UniProt Q07869); assay: ATG_PPARa_TRANS: Attagene TRANS-FACTORIAL HepG2 Assay for human Peroxisome Proliferator-activated Receptor alpha (PPARa) (AID 2283001; active = hit-call score of the fitted dose curve at least 0.9, where 1 is the maximum)
human Peroxisome Proliferator-activated Receptor alpha (PPARa), PPARA (gene 5465), sequence (Q07869 whole entry, looked up, the tested form may be a part): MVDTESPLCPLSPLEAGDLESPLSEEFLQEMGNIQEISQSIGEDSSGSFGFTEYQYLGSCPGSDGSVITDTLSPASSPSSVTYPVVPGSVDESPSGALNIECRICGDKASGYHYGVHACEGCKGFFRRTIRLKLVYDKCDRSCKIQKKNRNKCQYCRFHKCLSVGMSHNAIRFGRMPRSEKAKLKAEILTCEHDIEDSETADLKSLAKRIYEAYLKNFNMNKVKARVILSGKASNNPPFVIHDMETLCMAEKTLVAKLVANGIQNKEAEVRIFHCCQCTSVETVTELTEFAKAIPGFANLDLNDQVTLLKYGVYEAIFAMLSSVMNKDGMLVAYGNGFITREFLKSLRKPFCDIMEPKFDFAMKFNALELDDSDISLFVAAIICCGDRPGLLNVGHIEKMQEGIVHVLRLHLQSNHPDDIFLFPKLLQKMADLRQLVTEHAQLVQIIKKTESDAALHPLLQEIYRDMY
In short: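 Read-out is fluorescence of reporter cDNA fragments resolved by capillary electrophoresis after RT-PCR. Human HepG2 liver cells carried transfected PPARa-Gal4 chimera and GAL4-UAS reporter units, treated 24 h; activity scored as increase over DMSO.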

[11] = target: human Peroxisome Proliferator-activated Receptor delta (PPARd), PPARD (gene 5467) (UniProt Q03181); assay: ATG_PPARd_TRANS: Attagene TRANS-FACTORIAL HepG2 Assay for human Peroxisome Proliferator-activated Receptor delta (PPARd) (AID 2283002; active = hit-call score of the fitted dose curve at least 0.9, where 1 is the maximum)
human Peroxisome Proliferator-activated Receptor delta (PPARd), PPARD (gene 5467), sequence (Q03181 whole entry, looked up): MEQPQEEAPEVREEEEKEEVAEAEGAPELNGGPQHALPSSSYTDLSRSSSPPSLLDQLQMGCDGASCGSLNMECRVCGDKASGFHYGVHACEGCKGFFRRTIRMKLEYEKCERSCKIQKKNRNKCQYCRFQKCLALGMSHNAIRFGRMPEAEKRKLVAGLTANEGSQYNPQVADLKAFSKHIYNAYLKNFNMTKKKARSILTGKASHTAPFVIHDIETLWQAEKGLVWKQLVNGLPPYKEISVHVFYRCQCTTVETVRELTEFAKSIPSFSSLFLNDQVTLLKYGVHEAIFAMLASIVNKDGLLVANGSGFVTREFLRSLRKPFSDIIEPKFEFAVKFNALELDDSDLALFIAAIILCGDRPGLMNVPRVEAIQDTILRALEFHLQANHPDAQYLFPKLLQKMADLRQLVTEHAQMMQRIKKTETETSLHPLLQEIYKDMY
In short: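 Cell-based TRANS reporter: HepG2, transient MRTU transfection, 24 h exposure. Readout = reporter mRNA (RT-PCR/CE, 6-FAM). Gain-of-signal fit vs DMSO control.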

[12] = target: Retinoic acid receptor alpha (Homo sapiens) (UniProt P10276); assay: ATG_RARa_TRANS: Attagene TRANS-FACTORIAL HepG2 Assay for human Retinoic Acid Receptor alpha (RARa) (AID 2283005; active = hit-call score of the fitted dose curve at least 0.9, where 1 is the maximum;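 for AC50: potency for increased reporter signal meaning RARa activation over DMSO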)
Retinoic acid receptor alpha (Homo sapiens), sequence (P10276 whole entry, looked up, the tested form may be a part): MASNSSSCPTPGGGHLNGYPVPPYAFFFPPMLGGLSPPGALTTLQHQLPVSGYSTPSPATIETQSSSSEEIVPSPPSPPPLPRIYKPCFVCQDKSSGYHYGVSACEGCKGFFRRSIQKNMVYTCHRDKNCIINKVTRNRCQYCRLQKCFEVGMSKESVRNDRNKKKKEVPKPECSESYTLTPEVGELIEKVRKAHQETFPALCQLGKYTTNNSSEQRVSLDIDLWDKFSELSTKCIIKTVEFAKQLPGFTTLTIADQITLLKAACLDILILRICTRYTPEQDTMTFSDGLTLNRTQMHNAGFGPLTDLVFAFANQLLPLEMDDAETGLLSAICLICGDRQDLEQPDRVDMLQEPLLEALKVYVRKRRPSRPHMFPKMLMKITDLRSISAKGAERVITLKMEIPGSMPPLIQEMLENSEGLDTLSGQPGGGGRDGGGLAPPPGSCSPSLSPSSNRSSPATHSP
In short: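 Reporter transcripts, measured by RT-PCR with fluorescent labeling and capillary electrophoresis after 24 h dosing, reflect activity of an exogenous human RARa–GAL4 fusion in transiently transfected HepG2. Fitted for increase relative to DMSO.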

[13] = BSK_3C_Proliferation: Cell Proliferation Assessment in the BioMAP Diversity Plus: 3C Assay (AID 2283006); conditions: primary human endothelial cells (HUVEC);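 for AC50: potency may reflect either rise or fall in cell number versus DMSO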
In short: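 Subconfluent HUVEC (3C system) cultured with chemical; relative cell number read at 48 h by sulforhodamine B total-protein staining (0.1% SRB after 10% TCA fixation, 560 nm). Bidirectional fit relative to DMSO.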

[14] = target: Peroxisome proliferator-activated receptor gamma (Homo sapiens) (UniProt P37231); assay: ATG_PPARg_TRANS: Attagene TRANS-FACTORIAL HepG2 Assay for human Peroxisome Proliferator-activated Receptor-gamma (PPARg) (AID 2283007; active = hit-call score of the fitted dose curve at least 0.9, where 1 is the maximum)
Peroxisome proliferator-activated receptor gamma (Homo sapiens), sequence (P37231 whole entry, looked up, the tested form may be a part): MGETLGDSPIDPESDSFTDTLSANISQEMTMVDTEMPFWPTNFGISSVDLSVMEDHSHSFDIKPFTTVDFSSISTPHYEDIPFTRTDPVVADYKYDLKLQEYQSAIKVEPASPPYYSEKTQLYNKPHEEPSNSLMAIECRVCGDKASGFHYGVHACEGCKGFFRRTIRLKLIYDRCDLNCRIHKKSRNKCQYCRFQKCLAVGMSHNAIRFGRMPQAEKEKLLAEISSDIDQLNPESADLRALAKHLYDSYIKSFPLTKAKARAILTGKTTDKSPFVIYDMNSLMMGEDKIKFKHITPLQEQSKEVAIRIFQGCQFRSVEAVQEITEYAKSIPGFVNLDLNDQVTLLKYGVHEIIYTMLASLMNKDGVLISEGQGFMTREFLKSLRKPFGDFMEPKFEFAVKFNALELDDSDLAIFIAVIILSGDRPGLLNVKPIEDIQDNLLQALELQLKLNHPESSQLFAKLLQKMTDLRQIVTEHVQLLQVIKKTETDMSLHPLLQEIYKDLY
In short: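 Gain-of-signal endpoint relative to DMSO, derived from reporter mRNA levels quantified by RT-PCR and capillary electrophoresis. Cells were HepG2 transiently expressing a chimeric NR-Gal4 construct with GAL4-UAS reporters, exposed to chemicals for 24 h.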

[15] = target: Nuclear receptor subfamily 1 group I member 2 (Homo sapiens) (UniProt O75469); assay: ATG_PXR_TRANS: Attagene TRANS-FACTORIAL HepG2 Assay for human Pregnane X Receptor (PXR) (AID 2283008; active = hit-call score of the fitted dose curve at least 0.9, where 1 is the maximum)
Nuclear receptor subfamily 1 group I member 2 (Homo sapiens), sequence (O75469 whole entry, looked up, the tested form may be a part): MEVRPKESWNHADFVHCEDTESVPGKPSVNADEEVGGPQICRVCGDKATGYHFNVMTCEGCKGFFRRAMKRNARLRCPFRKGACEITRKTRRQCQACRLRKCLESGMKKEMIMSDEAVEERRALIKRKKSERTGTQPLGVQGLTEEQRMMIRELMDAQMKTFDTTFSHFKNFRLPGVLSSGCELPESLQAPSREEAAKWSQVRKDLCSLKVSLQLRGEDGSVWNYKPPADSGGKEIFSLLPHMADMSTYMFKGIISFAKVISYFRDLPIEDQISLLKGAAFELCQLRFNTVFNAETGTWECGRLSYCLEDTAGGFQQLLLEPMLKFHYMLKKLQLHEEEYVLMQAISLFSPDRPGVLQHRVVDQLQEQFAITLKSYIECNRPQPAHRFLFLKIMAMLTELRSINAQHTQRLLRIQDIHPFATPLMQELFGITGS
In short: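 Measures mRNA induction of a GAL4-UAS-driven reporter in human HepG2 cells transiently expressing PXR fused to Gal4, following 24 h treatment. DMSO served as negative control and baseline.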

[16] = target: human Retinoic Acid Receptor gamma (RARg), RARG (gene 5916) (UniProt P13631); assay: ATG_RARg_TRANS: Attagene TRANS-FACTORIAL HepG2 Assay for human Retinoic Acid Receptor gamma (RARg) (AID 2283009; active = hit-call score of the fitted dose curve at least 0.9, where 1 is the maximum)
human Retinoic Acid Receptor gamma (RARg), RARG (gene 5916), sequence (P13631 whole entry, looked up, the tested form may be a part): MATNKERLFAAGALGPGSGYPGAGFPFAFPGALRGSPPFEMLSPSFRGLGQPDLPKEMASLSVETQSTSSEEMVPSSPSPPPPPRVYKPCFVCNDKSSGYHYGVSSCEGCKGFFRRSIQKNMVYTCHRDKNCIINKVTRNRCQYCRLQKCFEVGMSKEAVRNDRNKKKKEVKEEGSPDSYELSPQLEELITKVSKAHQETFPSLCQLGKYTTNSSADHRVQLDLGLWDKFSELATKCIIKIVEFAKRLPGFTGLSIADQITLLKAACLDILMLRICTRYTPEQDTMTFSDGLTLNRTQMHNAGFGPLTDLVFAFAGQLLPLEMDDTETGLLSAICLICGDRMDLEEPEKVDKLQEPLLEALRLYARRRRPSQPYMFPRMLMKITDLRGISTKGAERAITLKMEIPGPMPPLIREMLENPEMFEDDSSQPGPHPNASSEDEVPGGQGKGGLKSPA
In short: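 HepG2 transiently transfected with GAL4-UAS reporter units and chimeric NR-Gal4 constructs; 24 h compound exposure. Reporter mRNA quantified by RT-PCR, FAM labeling, HpaI digestion and capillary electrophoresis; gain-of-signal versus DMSO.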

[17] = target: human RAR-related Orphan Receptor beta (RORb), RORB (gene 6096) (UniProt Q92753); assay: ATG_RORb_TRANS: Attagene TRANS-FACTORIAL HepG2 Assay for human RAR-related Orphan Receptor beta (RORb) (AID 2283010; active = hit-call score of the fitted dose curve at least 0.9, where 1 is the maximum)
human RAR-related Orphan Receptor beta (RORb), RORB (gene 6096), sequence (Q92753 whole entry, looked up, the tested form may be a part): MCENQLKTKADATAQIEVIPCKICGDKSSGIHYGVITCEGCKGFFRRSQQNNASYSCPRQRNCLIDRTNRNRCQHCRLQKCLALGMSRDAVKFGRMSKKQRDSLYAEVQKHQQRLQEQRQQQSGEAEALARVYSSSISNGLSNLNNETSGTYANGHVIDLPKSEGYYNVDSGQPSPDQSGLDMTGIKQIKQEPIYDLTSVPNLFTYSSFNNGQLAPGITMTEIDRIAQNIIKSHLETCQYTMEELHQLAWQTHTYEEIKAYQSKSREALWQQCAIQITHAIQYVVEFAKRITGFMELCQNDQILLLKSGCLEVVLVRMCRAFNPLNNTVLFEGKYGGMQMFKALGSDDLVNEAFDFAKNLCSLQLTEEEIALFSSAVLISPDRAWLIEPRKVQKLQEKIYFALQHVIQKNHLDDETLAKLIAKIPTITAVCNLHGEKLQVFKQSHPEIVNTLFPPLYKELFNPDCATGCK
In short: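 HepG2 cells transiently transfected with GAL4-UAS reporter units expressing chimeric NR-Gal4 protein; reporter mRNA measured 24 h after dosing by RT-PCR, 6-FAM labelling and capillary electrophoresis. Gain-of-signal fitted relative to DMSO baseline.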

[18] = read-out: Intercellular Adhesion Molecule 1 (ICAM1), ICAM1 (gene 3383); assay: BSK_3C_ICAM1: BioMAP Diversity Plus: 3C Assay for Intercellular Adhesion Molecule 1 (ICAM1) Biomarker Activity (AID 2283003); conditions: primary human endothelial cells (HUVEC); actives raise or lower the signal
In short: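 HUVEC primary cells stimulated under 3C conditions; ICAM1 measured by ELISA 24 h after compound dosing. Curves fitted bidirectionally against the DMSO baseline. Overt cytotoxicity checked by SRB staining of parallel cultures.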

[19] = target: human Retinoic Acid Receptor beta (RARb), RARB (gene 5915) (UniProt P10826); assay: ATG_RARb_TRANS: Attagene TRANS-FACTORIAL HepG2 Assay for human Retinoic Acid Receptor beta (AID 2283004; active = hit-call score of the fitted dose curve at least 0.9, where 1 is the maximum)
human Retinoic Acid Receptor beta (RARb), RARB (gene 5915), sequence (P10826 whole entry, looked up, the tested form may be a part): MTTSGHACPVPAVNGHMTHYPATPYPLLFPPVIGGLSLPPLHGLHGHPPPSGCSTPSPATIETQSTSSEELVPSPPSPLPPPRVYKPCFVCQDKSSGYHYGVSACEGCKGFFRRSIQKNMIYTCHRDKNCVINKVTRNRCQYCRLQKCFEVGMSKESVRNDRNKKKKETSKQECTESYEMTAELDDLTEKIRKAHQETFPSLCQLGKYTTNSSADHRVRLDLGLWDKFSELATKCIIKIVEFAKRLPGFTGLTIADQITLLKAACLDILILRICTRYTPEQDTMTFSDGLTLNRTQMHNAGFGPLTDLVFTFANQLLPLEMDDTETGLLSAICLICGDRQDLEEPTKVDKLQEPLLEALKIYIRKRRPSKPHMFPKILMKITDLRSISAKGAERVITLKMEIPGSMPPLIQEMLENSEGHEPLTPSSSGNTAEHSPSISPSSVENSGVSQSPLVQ
In short: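 Readout is reporter mRNA induction: RNA reverse-transcribed, PCR-amplified, FAM-labelled, HpaI-cut and resolved by capillary electrophoresis. Transiently transfected HepG2 cells carrying exogenous NR–Gal4 chimeras were dosed for 24 h; activity fitted upward relative to DMSO.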

[20] = BSK_3C_uPAR: BioMAP Diversity Plus: 3C Assay for Urokinase-type plasminogen activator receptor (uPAR) Biomarker Activity (AID 2282998); conditions: BioMAP 3C HUVEC, uPAR biomarker ELISA; actives raise or lower the signal
In short: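 Dose primary human umbilical vein endothelial cells, incubate 24 h, measure cell-surface uPAR by ELISA, then fit the signal in both directions against the DMSO negative control.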

Measured: AC50

Cc1cccc2ccccc12
not listed: [18] | [19] | [20]
inactive: all other assays above

CC(C)(C)c1csc(-c2cc3cc(OCc4ccccc4CC(=O)O)ccc3o2)n1
inactive: [1] | [2] | [6] | [10] | [11] | [18] | [15]
active: [4] 8.91 µM | [5] 33.4 µM | [7] 35.7 µM | [8] 29.8 µM | [9] 22.4 µM | [13] 18.1 µM | [14] 1.51 µM

OC12N=C(c3ccccc3)SC1Cc1cc(Cl)ccc12 (stereo not drawn)
inactive: [1] | [2] | [5] | [6] | [8] | [10] | [11] | [17]
active: [4] 3.75 µM | [7] 5.1 µM | [9] 20 µM | [13] 31.5 µM | [14] 0.03 µM | [15] 2.41 µM

CC[C@@H]1C[C@H](N(Cc2cc(C(F)(F)F)cc(C(F)(F)F)c2)C(C)=O)c2cc(C(F)(F)F)ccc2N1C(=O)OC(C)C
active: [12] 1.1 µM | [15] 0.118 µM
not listed: [10] | [17] | [20]
inactive: all other assays above

Cc1cc(F)ccc1-c1cc(N2CC[C@@H](O)[C@H]2CO)ncc1N(C)C(=O)C(C)(C)c1cc(C(F)(F)F)cc(C(F)(F)F)c1
inactive: [1] | [2] | [3] | [4] | [5] | [6] | [11] | [14]
active: [7] 12.4 µM | [8] 11.8 µM | [9] 12.5 µM | [18] 12.8 µM | [13] 5.65 µM | [15] 1.14 µM

CCO[Si](CCCNC(N)=O)(OCC)OCC
not listed: [3] | [10] | [11] | [14] | [15] | [17] | [19] | [20]
inactive: all other assays above

CC1(C)NC(=O)N(c2ccc([N+](=O)[O-])c(C(F)(F)F)c2)C1=O
inactive: [1] | [2] | [4] | [5] | [6] | [7] | [20] | [8] | [9] | [10] | [13] | [14] | [16]
active: [4] 68.8 µM and 22 µM and 46 µM

CN(C)C(=O)C1(N2CCCCC2)CCN(CC[C@@]2(c3ccc(Cl)c(Cl)c3)CN(C(=O)c3ccccc3)CCO2)CC1
active: [3] 0.62 µM | [4] 0.458 µM | [7] 33.1 µM | [8] 29.5 µM | [9] 27.9 µM | [13] 6.91 µM
inactive: [1] | [2] | [5] | [6] | [10] | [11] | [15]

CC(C)(C)c1cc(/C=C2\SC(N)=NC2=O)cc(C(C)(C)C)c1O
inactive: [2] | [3] | [10] | [11] | [19] | [12] | [16]
active: [1] 18.4 µM | [4] 11.6 µM | [5] 16.2 µM | [6] 11 µM | [7] 14.8 µM | [8] 29.4 µM | [9] 30.4 µM | [18] 31.7 µM | [13] 13.4 µM | [14] 6.79 µM | [15] 4.17 µM

CN1C(=O)N(c2ccccc2Br)Cc2cnc(Nc3ccc4c(c3)OCC(CO)O4)nc21 (stereo not drawn)
inactive: [1] | [3] | [4] | [14] | [15]
active: [2] 2.93 µM | [5] 9.54 µM | [6] 0.0368 µM | [7] 9.9 µM | [8] 33.6 µM | [9] 9.49 µM | [18] 28.1 µM | [13] 2.28 µM

COc1cccc([C@H](O)C2CCN(CCc3ccc(F)cc3)CC2)c1OC
active: [4] 140 µM | [5] 157 µM | [6] 100 µM
not listed: [10] | [12] | [14] | [17] | [18] | [19] | [20]
inactive: all other assays above
